Only some compounds are listed: those with a hit (about 19% of all), similar ones and a draw of the others.
TDP1 cell noCPT – qHTS for Inhibitors of human tyrosyl-DNA phosphodiesterase 1 (TDP1): qHTS in cells in absence of CPT; DT40 Tdp1-/- hTDP1 cells, no CPT, ATP luminescence, 48 h; Potency, µM (series often up to 46.2 µM), for inactives: at the top dose activity change, negative = growth inhibition, usual class: inhibitors; actives 15% (n = 420,000); also: potency is read from the fitted curve at half-maximal effect; nearly all actives have a fitted effect of over 55% in size
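Stably hTDP1-transfected Tdp1-null chicken DT40 cells were treated with library compounds minus camptothecin and grown for at least 48 hr at 37 °C, after which cellular ATP was quantified by luminescence.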
HT1080 IDH1KD tx – HT-1080 IDH1 knockdown cell toxicity (counter line); HT-1080 IDH1 knockdown viability, ATP luminescence, 48 h; Potency, µM (highest dose often 46.1 µM), for inactives: at the highest dose activity, negative = toxicity, most hits filed as cytotoxic; actives 2% (n = 360,000);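 also: potency is read from the fitted curve at half-maximal effect; 0% = DMSO wells and -100% = cell-free medium wells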
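% activity derives from luminescence (CellTiter-Glo), normalised to DMSO and no-cell wells. HT-1080-IDH1KD cells, 750/well, had 48 h compound exposure at 37 °C.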
IL1B secr inh – inhibitors of inflammasome signaling (IL-1 beta secretion); THP-1 LPS/ATP IL-1B secretion, AlphaLISA, 16 h; stronger effect = lower value; activity change, % at 57.5 µM; actives 4.7% (n = 360,000); in the data active = activity change below about -50%; inconclusive = mostly about -30% to -49%
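THP-1 cells pretreated 1 hr with compounds (up to 57.5 uM final), then stimulated with LPS (250 ng/mL final) plus ATP (1.25 mM final); secreted IL-1B measured by AlphaLISA after 16 hr, decreased signal indicating inhibition.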
uPA generation – cell surface uPA generation inhibition; Potency, µM (titrated, usually from 38.3 µM), without a hit: at the top dose activity change, negative = inhibition, actives largely listed as inhibitors; cell surface uPA generation assay, qHTS; actives 0.31% (n = 330,000); active = well fitted inhibition curve with a large enough effect; inconclusive = small, poorly fitted or top-dose-only effect; inactive = no such curve, though single readings can be large or run the other way; tested in mouse RAW 264.7 cells; also: potency is read from the fitted curve at half-maximal effect; nearly all actives have a fitted effect of over 55% in size
TDP1 cell CPT – growth inhibition of DT40 Tdp1-/-;hTDP1 cells with camptothecin (screen for TDP1 inhibitors). Potency, µM (series often up to 46.2 µM), for the others: at the highest dose activity change, negative = growth inhibition, usual class: inhibitors. chicken DT40 Tdp1-/-;hTDP1 cells + 20 nM CPT, ATP luminescence, 48 h. actives 12% (n = 420,000); also: potency is read from the fitted curve at half-maximal effect; nearly all actives have a fitted effect of over 55% in size
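Chicken DT40 Tdp1-/- cells stably complemented with human TDP1 were seeded at 400 cells/well in medium containing 20 nM camptothecin, exposed to pin-transferred compounds, and grown at 37 °C for at least 48 hr. Viability was read as ATP luminescence.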
HT1080-NT tox – kills 2HG-producing HT-1080-NT fibrosarcoma cells; HT-1080-NT fibrosarcoma viability, CellTiter-Glo ATP luminescence, 48 h; Potency, µM (highest dose often 46.1 µM), inactives show at the highest dose activity, negative = less viability, hits mostly cytotoxic; actives 1.6% (n = 360,000); AID 686970;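 also: NT is the 2HG producing partner of a matched IDH1 knockdown line; potency is read from the fitted curve at half-maximal effect; 0% = DMSO-treated cells and -100% = media-only wells without cells; nearly all actives have a fitted effect of over 55% in size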
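Viability by CellTiter-Glo luminescence after 48 h compound exposure at 37C of HT-1080-NT cells (750/well, RPMI, 5% FBS). % activity scaled between DMSO wells and medium-only wells, then curve-fitted and categorized by curve class.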
An asterisk follows results filed as active; ? = inconclusive; . = no result shown. Unless noted, calls follow the shape of the dose curve; as a rule, active = well fitted curve in the direction sought with a large enough effect; inconclusive = small, poorly fitted or top-dose-only effect, or another doubt; inactive = no such curve, though single readings can be large; an effect the other way counts as inactive or inconclusive. Unless noted, % is scaled to controls: 0 for no effect and ±100 for the full control effect.

SMILES	TDP1 cell noCPT	HT1080 IDH1KD tx	IL1B secr inh	uPA generation	TDP1 cell CPT	HT1080-NT tox
O=C(Nc1ccc(CN2CCCCC2)cc1)Nc1ccc(Br)cc1Cl	16µM*	-13%	-85*	-1%	18µM*	-10%
CC(C)NC(=S)N/N=C/c1c[nH]c2ccccc12	3.7µM*	7%	16	0%	4.6µM*	2%
Cc1ccc(S(=O)(=O)NC(C)(C)CN2CCC(Cc3ccccc3)CC2)cc1	18µM*	?	?	?	16µM*	?
Cc1ccc(OCC(=O)Nc2nonc2-c2ccc(Br)cc2)cc1	-18%	.	.	.	-6%	.
O=[N+]([O-])c1cc(S(=O)(=O)Nc2ccccc2)ccc1NCc1ccccc1	-2%	-5%	-18	-13%	-23%	1%
COc1ccc(CN2CCC(C)(Oc3ccc4c(c3)OCO4)C2)c2ccccc12 (centres undefined)	?	?	-7	.	?	?
CCCN1CNc2c(c(=O)[nH]c(=S)n2CCc2ccc(OC)cc2OC)C1	13µM*	8%	.	.	?	0%
COc1cccc(NC(=O)Cn2cc(S(=O)(=O)N3CCCC3)c(S(=O)(=O)N3CCCC3)c2)c1	-18%	.	.	.	-5%	.
O=C(COc1cccnc1[N+](=O)[O-])N1N=C(c2ccc(Cl)cc2)CC1c1ccco1 (centres undefined)	2.9µM*	?	-25	-2%	?	?
CN1CC(=O)N(CC(=O)Nc2cccc(C#N)c2)c2ccccc2C1=O	24%	.	.	.	-2%	.
COc1ccc(-c2c3c(=O)n(C)c(=O)n(C)c3cn2C2CCCCC2)cc1	?	1%	-54*	-11%	?	7%
CCCNc1nc(Cl)nc(NCc2cccnc2)n1	?	-1%	.	-4%	-3%	-1%
Cc1[nH]c2ccccc2c1C(=O)/C=C/c1ccccc1	?	?	-96*	-15%	?	?
Cc1ccc(S(=O)(=O)N2CCCC2C(=O)OCc2ccccc2)cc1 (centres undefined)	-24%	13%	12	-2%	-19%	18%
COc1cccc(/C=C/C(=O)c2ccc(C)c([N+](=O)[O-])c2)c1	21µM*	-24%	-83*	-17%	?	?
C/C(=N/NC(=O)c1nnn(-c2nonc2N)c1-c1ccccc1)c1ccc2c(c1)OCO2	-10%	-12%	-86*	6%	4%	-4%
O=C(c1cccnc1)N1N=C(C2CCCCC2)CC1(O)C(F)(F)F (centres undefined)	8.2µM*	7%	-8	-1%	6.5µM*	4%
O=C(O)c1nn2cc(CCO)cnc2c1Cl	-24%	16%	6	2%	-4%	28%
Cc1nn(C(C)C(=O)NC(C)CCc2ccccc2)c(=O)c2cc3occc3n12 (centres undefined)	-9%	-4%	20	3%	-25%	-3%
CCOc1ccc(C2=C(C(=O)CC)Sc3nncn3N2C(=O)CC)cc1	?	.	.	.	16µM*	.
Cc1cc(O)c(N=Cc2cc3c(cc2[N+](=O)[O-])OCO3)cc1C	21µM*	-12%	24	-18%	?	0%
Cc1ccc2[nH]c(=O)c(CN(Cc3cccs3)C(=S)NCC3CCCO3)cc2c1 (centres undefined)	13µM*	-7%	-10	-5%	?	1%
COc1ccc(C(=O)N2CCCCCC2)cc1OC1CCN(C(C)=O)CC1	-6%	0%	-27	-3%	6%	1%
